{"source": "PubChem BioAssay AID624037", "about": "(The Scripps Research Institute Molecular Screening Center, 2012)", "note": "Among all 360,000 compounds or so, about 700 (0.19%) were called active. The list comes from a sample in which actives are over-represented; it also holds similar structures and randomly drawn compounds. A number with no mark means an inactive call.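 Rule for the calls: active = activation above the run's mean over test compounds plus 3 SD (cut at about 23% in these data); inactive = the rest.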"}
{"biological_target": "Muscarinic acetylcholine receptor M5 (Homo sapiens) (UniProt P08912)", "sequence (P08912 whole entry, looked up)": "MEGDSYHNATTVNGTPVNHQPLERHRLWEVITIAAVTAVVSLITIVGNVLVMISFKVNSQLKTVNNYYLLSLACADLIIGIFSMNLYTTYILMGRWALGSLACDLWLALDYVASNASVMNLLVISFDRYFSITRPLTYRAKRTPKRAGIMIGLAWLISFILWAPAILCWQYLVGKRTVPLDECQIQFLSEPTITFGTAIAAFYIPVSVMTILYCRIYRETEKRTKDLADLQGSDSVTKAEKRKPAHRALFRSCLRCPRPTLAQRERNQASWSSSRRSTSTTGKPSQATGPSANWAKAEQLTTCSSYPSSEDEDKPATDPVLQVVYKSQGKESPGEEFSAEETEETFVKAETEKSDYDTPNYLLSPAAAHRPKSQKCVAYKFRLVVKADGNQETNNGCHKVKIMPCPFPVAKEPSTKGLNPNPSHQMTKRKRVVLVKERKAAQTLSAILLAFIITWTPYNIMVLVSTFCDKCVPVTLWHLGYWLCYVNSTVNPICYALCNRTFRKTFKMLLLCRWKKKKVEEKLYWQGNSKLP", "assay": "CHRM5 activators raising intracellular calcium – CHO-K1 cells, Fluo-8 calcium fluorescence, primary screen (AID 624037);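 note: signal is peak over basal fluorescence ratio across the kinetic read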", "details": "CHO-K1 hM5 cells, at 3 µM, hits give high values, 0% DMSO wells, 100% maximal acetylcholine response"}
{"smiles": "CC(C)C(=O)Nc1ccc2c3c(cccc13)CC2", "activation": "-5.26%"}
{"smiles": "Cc1csc(=O)n1CC(=O)OCC(=O)N(CC(C)C)c1c(N)n(Cc2ccccc2)c(=O)[nH]c1=O", "activation": "3.34%"}
{"smiles": "CC(C)(C)N(Cc1ccccc1)C(=O)c1ccncc1", "activation": "-0.8%"}
{"smiles": "CCCCC(=O)Nc1ccc2c(c1)C(=O)NC2=O", "activation": "-1.75%"}
{"smiles": "CCn1c(-c2ccoc2C)n[nH]c1=S", "activation": "-2.69%"}
{"smiles": "COc1ccc(N2C(=O)C3C(C2=O)C(C(=O)c2ccccc2)N2CCCC32)cc1", "note": "(stereo not drawn)", "activation": "1.81%"}
{"smiles": "Cc1cccc(C)c1-n1nnnc1C1(C)CCC(=O)N1CCOc1ccccc1", "note": "(stereo not drawn)", "activation": "4.47%"}
{"smiles": "CC(=O)OCCC(C)C", "activation": "1.99%"}
{"smiles": "O=C(/C=C(O)/C=C/c1ccc(O)cc1)/C=C/c1ccc(O)cc1", "activation": "156% (active)"}
{"smiles": "C[C@@H]1CN([C@@H](C)CO)S(=O)(=O)c2ccc(-c3ccc(C(=O)N(C)C)cc3)cc2O[C@@H]1CN(C)Cc1ccccc1C(=O)O", "activation": "-0.69%"}
{"smiles": "CCOc1ccc(Cn2nnc(C(=O)NCc3ccccc3)c2N)cc1", "activation": "34.7% (active)"}
{"smiles": "Cn1c(=O)[nH]c(=O)c2c1[nH]c(=S)n2Cc1ccccc1", "activation": "-2.82%"}
{"smiles": "COc1cccc(-c2cnc3c(NC(C)=O)cc(-c4cc(F)ccc4OC)cn23)c1", "activation": "-1.59%"}
{"smiles": "CC1=CC=CN2C1=NC(=O)CC2(C)C(=O)N(CC(=O)NC1CCCC1)c1ccccc1C", "note": "(stereo not drawn)", "activation": "0.83%"}
{"smiles": "Cc1ccc(S(=O)(=O)N2CCCC2CO)cc1", "note": "(stereo not drawn)", "activation": "1.95%"}
{"smiles": "CCCS(=O)(=O)N1CCN(C(=O)c2cccs2)CC1", "activation": "2.49%"}
{"smiles": "Cn1cccc1C(C#N)c1ccccc1C#N", "note": "(stereo not drawn)", "activation": "-3.67%"}
{"smiles": "CC(=O)NCC(=O)N(Cc1ccco1)C1(C(=O)NC2CCCC2)CCCCC1", "activation": "-0.72%"}
{"smiles": "O=C(CCN1C(=O)[C@H]2CC=CC[C@H]2C1=O)NCc1nc(-c2ccccc2)no1", "activation": "0.28%"}
{"smiles": "O=C(Cn1nc(Cc2cccnc2)c2ccccc2c1=O)NCC1CCCO1", "note": "(stereo not drawn)", "activation": "1.65%"}
{"smiles": "COc1cc(C(=S)NCc2ccccc2)cc(Br)c1O", "activation": "-4.14%"}
{"smiles": "Cc1cc(C(=O)NNC(=S)Nc2ccccc2C)cs1", "activation": "-0.42%"}
{"smiles": "Cn1nc(N)c2ncc(C(Cl)(Cl)Cl)nc21", "activation": "-0.27%"}
{"smiles": "Cc1occc1C(=O)NC1CCCN(Cc2ccc(CC(C)C)cc2)C1", "note": "(stereo not drawn)", "activation": "-1.97%"}
{"smiles": "COCC1CCCN(C(=O)c2ccc3oc(C(C)C)nc3c2)C1", "note": "(stereo not drawn)", "activation": "-5.48%"}
{"smiles": "CCN(C(=O)COC(=O)c1cc(NS(=O)(=O)c2ccc(Cl)c([N+](=O)[O-])c2)ccc1O)C1CCCCC1", "activation": "2.95%"}
{"smiles": "COc1cc(OC)c(-n2cc(-c3ccc(Cl)cc3)[nH]c2=O)cc1Cl", "activation": "42.8% (active)"}
{"smiles": "CCOCCCNC(=S)Nc1ccc2nc(N3CCN(CC)CC3)cc(C)c2c1", "activation": "-4.11%"}
{"smiles": "O=C(COc1ccc(F)cc1)N(CC1=CCS(=O)(=O)C1)c1ccccc1", "activation": "-3.65%"}
{"smiles": "O=[N+]([O-])c1cc(C(F)(F)F)ccc1NCCc1ccncc1", "activation": "-2.99%"}
{"smiles": "CC(=O)NC1=NN(C(C)=O)C(C)(c2ccc(C)cc2)S1", "note": "(stereo not drawn)", "activation": "1.09%"}
{"smiles": "COC(=O)CSc1snnc1-c1ccc(Cl)c(Cl)c1", "activation": "-7.41%"}
{"smiles": "CCOc1ccc(CNC(=O)CCC(=O)N2CCSc3ccccc32)cc1", "activation": "3.47%"}
{"smiles": "Cc1cc(=O)oc2c3c(cc(OCC(=O)NCCC(=O)N[C@@H](C)C(=O)O)c12)OC(C)(C)CC3", "activation": "-2.41%"}
{"smiles": "c1ccc(C(=NNc2nc3ccccc3s2)c2ccccn2)cc1", "activation": "58.8% (active)"}
{"smiles": "COc1ccc(NC(=S)NCc2cccs2)c(OC)c1", "activation": "-3.29%"}
{"smiles": "N#CC1(NC(=O)COC(=O)CCN=C2NS(=O)(=O)c3ccccc32)CCCCC1", "activation": "-5.2%"}
{"smiles": "CCc1ccc(NC(=O)C(C)OC(=O)/C=C/c2cccc([N+](=O)[O-])c2)cc1", "note": "(stereo not drawn)", "activation": "-0.62%"}
{"smiles": "CCC(=C/c1sc2ccc3ccccc3c2[n+]1C)/C=C1\\Sc2ccc3ccccc3c2N1C", "activation": "1.63%"}
{"smiles": "Cc1cc(C)c2c(c1)cc(C)c1nnc(SCC(=O)Nc3cc(C)on3)n12", "activation": "3.15%"}
{"smiles": "CC(=O)C[C@@H]1OC[C@H](CO)N1S(=O)(=O)c1ccc(C)cc1", "activation": "4.39%"}
{"smiles": "CCC1(C(=O)c2ccccc2)C(c2cccc([N+](=O)[O-])c2)C1(C(=O)OC)C(=O)OC", "note": "(stereo not drawn)", "activation": "-4.52%"}
{"smiles": "C/C=C/c1ccc(OCC(=O)OCC(=O)Nc2c(C)nn(-c3ccccc3)c2C)c(OC)c1", "activation": "0.8%"}
{"smiles": "Cc1ccc(O)c(NC(=S)NC(=O)COc2ccc(Br)cc2)c1", "activation": "31.2% (active)"}
{"smiles": "Cc1ccccc1N(C(=O)Cc1cccs1)C(C(=O)NC1CCCCC1)c1cn(C)nc1C", "note": "(stereo not drawn)", "activation": "-1.99%"}
{"smiles": "Cc1nccn1CCCNC(=O)CC1C(=O)NCCN1Cc1ccc(Cl)c(F)c1", "note": "(stereo not drawn)", "activation": "-2.66%"}
{"smiles": "COc1ccc(COC(=O)c2ccc(Cl)c(S(=O)(=O)N3CCOCC3)c2)cc1F", "activation": "-0.05%"}
{"smiles": "COc1cc(Cl)c(S(=O)(=O)n2cnc(C)c2)cc1Cl", "activation": "0.51%"}
{"smiles": "C[C@@H]1CN([C@H](C)CO)S(=O)(=O)c2ccc(C#CC3CCCCC3)cc2O[C@H]1CN(C)C(=O)Cc1ccncc1", "activation": "1.87%"}
{"smiles": "CC(C[N+](C)(C)C)OC(N)=O", "note": "(stereo not drawn)", "activation": "96.3% (active)"}
{"smiles": "COC(=O)c1c(NC(=O)c2ccccc2F)sc2c1C(C(=O)OC)CC2", "note": "(stereo not drawn)", "activation": "0.55%"}
{"smiles": "CC#CC[N+](C)(C)CCCCCC", "activation": "-16.5%"}
{"smiles": "CCC(C)(C)NC(=O)CN(C(=O)CCC(=O)Nc1nccs1)c1ccc2c(c1)OCO2", "activation": "-2.1%"}
{"smiles": "Cc1nc(C(=O)Nc2ccc(Cl)cc2)sc1C1(C)CC(c2ccccc2)=NO1", "note": "(stereo not drawn)", "activation": "1.09%"}
{"smiles": "Cc1ccc(Cn2c(C)c(C(=O)NCc3ccccc3C(F)(F)F)sc2=O)cc1", "activation": "-2.26%"}
{"smiles": "CCOC(=O)C=Cc1ccc(C(=O)OCC)[nH]1", "activation": "5.25%"}
{"smiles": "COc1ccc(Cl)cc1NC(=O)CCS(=O)(=O)c1cc2c(cc1C)NC(=O)CO2", "activation": "38% (active)"}
{"smiles": "COc1ccc(NC(=O)CN2C(=O)COc3ccc(S(=O)(=O)N4CCOCC4)cc32)c(OC)c1", "activation": "0.4%"}
